Assay [1] can be described thus: qHTS assay to identify small molecule antagonists of the constitutive androstane receptor (CAR) signaling pathway - cell viability counter screen (AID 1224837). Also: series mostly up to about 92 µM; nearly all actives have a fitted effect of over 45% in size. The method in brief:
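Cells are seeded, rested 4 hr at 37 C/5% CO2, dosed with compound (15-point series) and 50 nM CITCO, incubated a further 23 hr, and then CellTiter-Fluor reagent is added before fluorescence is read. The line is HepG2 with stable hCAR and CYP2B6-2.2kb.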
For orientation: Quantitative high-throughput screening tests each substance at several concentrations.

Assay [2] in a line: qHTS assay to identify small molecule antagonists of the estrogen related receptor signaling pathway with the pleiotropic PPARgamma coactivator (PGC) from Tox21 10K library - cell viability counter screen (AID 1224840; active = well fitted cell-killing curve with a large enough effect in the repeat runs, not every such curve was filed as active; also: nearly all actives have a fitted effect of over 40% in size; also: potency is read from the fitted curve at half-maximal effect). The method in brief: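 Cell viability is measured by CellTiter-Fluor fluorescence in PGC/ERR cells that receive compounds after a 6-hour attachment period and are then incubated 17.5 hours at 37 C.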

The target of assay [3] is Thyrotropin receptor (Homo sapiens) (UniProt P16473). As to the kind of experiment: qHTS assay to identify small molecule agonists of the thyroid stimulating hormone receptor (TSHR) signaling pathway (AID 1224843; calls by dose curve; also: nearly all actives have a fitted effect of over 45% in size). The method, boiled down: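 HEK293/TSHR, 800 cells/well; cpd 30 min RT; add cAMP-d2 + anti-cAMP-cryptate, 1 h RT; fluorescence read on plate reader. 15-pt titration, n=3.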
Chain of Thyrotropin receptor (Homo sapiens) (P16473 whole entry, looked up): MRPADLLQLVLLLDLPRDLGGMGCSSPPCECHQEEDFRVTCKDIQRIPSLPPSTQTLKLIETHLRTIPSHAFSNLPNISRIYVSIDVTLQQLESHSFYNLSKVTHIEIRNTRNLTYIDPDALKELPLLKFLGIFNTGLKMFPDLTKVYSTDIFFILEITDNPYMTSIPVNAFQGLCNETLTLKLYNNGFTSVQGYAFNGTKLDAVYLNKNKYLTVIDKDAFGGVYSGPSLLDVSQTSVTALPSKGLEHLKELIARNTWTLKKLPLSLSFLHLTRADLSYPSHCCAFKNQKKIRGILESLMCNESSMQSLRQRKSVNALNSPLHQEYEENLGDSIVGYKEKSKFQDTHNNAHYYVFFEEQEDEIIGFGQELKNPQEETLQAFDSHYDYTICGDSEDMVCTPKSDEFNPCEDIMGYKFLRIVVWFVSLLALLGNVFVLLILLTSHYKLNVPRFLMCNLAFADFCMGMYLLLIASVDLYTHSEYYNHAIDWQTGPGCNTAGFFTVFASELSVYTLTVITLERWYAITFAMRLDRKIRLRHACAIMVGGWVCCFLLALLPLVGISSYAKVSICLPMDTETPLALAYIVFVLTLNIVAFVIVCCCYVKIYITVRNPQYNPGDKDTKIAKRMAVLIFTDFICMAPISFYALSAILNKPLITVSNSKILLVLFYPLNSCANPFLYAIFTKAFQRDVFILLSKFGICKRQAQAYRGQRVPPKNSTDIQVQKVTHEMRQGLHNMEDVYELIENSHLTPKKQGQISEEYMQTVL

The nature of assay [4]: qHTS assay to identify small molecule agonists of the hypoxia (HIF-1) signaling pathway - cell viability counter screen (AID 1224844; calls by dose curve; also: nearly all actives have a fitted effect of over 50% in size; also: potency is read from the fitted curve at half-maximal effect). The method, boiled down: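 Viability counter screen: HRE-bla ME-180 cells plated 5 hrs before compound addition, treated 17 hrs at 37C and 5% CO2, then CellTiter-Glo added after the FRET reporter read; luminescence after 30 min.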
The nature of assay [5]: qHTS assay to identify small molecule agonists of H2AX - cell viability counter screen (AID 1224847; calls by dose curve; also: nearly all actives have a fitted effect of over 30% in size; also: potency is read from the fitted curve at half-maximal effect). The method, boiled down: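 Quantitative HTS viability measurement: CHO-K1 wild-type cells in serum (10% FBS) medium, short 3 hr drug exposure at 37C with 0.76% DMSO, CellTiter-Glo luminescent detection.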
A short description of assay [6]: qHTS RealTime-Glo MT Cell Viability Assay in HepG2 cells - 24 hour (AID 1224867). Also: nearly all actives have a fitted effect of over 50% in size. Also: potency is read from the fitted curve at half-maximal effect. The method in brief: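 Real-time, nonlytic viability: 600 HepG2 cells/well mixed with NanoLuc enzyme plus prosubstrate; 5 h settle, compound (DMSO) added by pintool; luminescence monitored over 40 h at 37 C.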
The nature of assay [7]: qHTS RealTime-Glo MT Cell Viability Assay in HEK293 cells - 32 hour (AID 1224868). Also: nearly all actives have a fitted effect of over 50% in size. Also: potency is read from the fitted curve at half-maximal effect. The method, boiled down: (§1)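 Cells + reagent dispensed (600 cells/well, HEK293) → 5 h at 37 C/5% CO2 → 23 nL compound in DMSO pinned → 40 h at 37 C → luminescence read at 0, 8, 16, 24, 32, 40 h.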
Assay [8] in a line: qHTS RealTime-Glo MT Cell Viability Assay in HepG2 cells - 40 hour (AID 1224870). Also: nearly all actives have a fitted effect of over 50% in size. Also: potency is read from the fitted curve at half-maximal effect. The method in brief: (§2)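 HepG2 cells (600/well) mixed with RealTime-Glo MT reagent, settled 5 h at 37 C/5% CO2 before compound addition. Nonlytic NanoLuc luminescence from viable-cell prosubstrate reduction read repeatedly during 40 h treatment at 37 C.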
The nature of assay [9]: A CellTox Green Cytotoxicity Assay to monitor cytotoxicity in HEK293 cells - 40 hour (AID 1224871). Also: nearly all actives have a fitted effect of over 45% in size. Also: potency is read from the fitted curve at half-maximal effect. The method in brief:
(§3)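 Dead-cell fluorescence measured kinetically: asymmetric cyanine dye, HEK293, 600 cells/well, 5 h settle, 23 nL cpd/DMSO, 37 C, reads 0–40 h every 8 h.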

Assay [10] in a line: qHTS RealTime-Glo MT Cell Viability Assay in HEK293 cells - 16 hour (AID 1224872). Also: nearly all actives have a fitted effect of over 50% in size. Also: potency is read from the fitted curve at half-maximal effect. The method in brief:
as §1

Assay [11] can be described thus: qHTS RealTime-Glo MT Cell Viability Assay in HepG2 cells - 8 hour (AID 1224873). Also: nearly all actives have a fitted effect of over 55% in size. Also: potency is read from the fitted curve at half-maximal effect. The method, boiled down: as §2
A short description of assay [12]: qHTS assay to identify small molecule agonists of H2AX (AID 1224845; active = well fitted activation curve with a large enough effect in the signal ratio in the repeat runs, not every such curve was filed as active; the % refers to the signal ratio). The method, boiled down:
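Wild-type CHO-K1 cells, plated overnight, exposed 3hr at 37C to 15 concentrations (0.76% DMSO final). Lysed, then HTRF anti-pH2AX (S139) cryptate and anti-H2AX-d2 antibodies, 24 hr room temperature; 665/620 nm emission read.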

Assay [13] can be described thus: qHTS assay to identify small molecule agonists of the hypoxia (HIF-1) signaling pathway (AID 1224846; active = well fitted activation curve with a large enough effect in the signal ratio in the repeat runs, not every such curve was filed as active; the % refers to the signal ratio). The method in brief:
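Agonist mode reporter screen. ME-180 cells stably expressing bla under HRE control received test compounds in DMSO for 17 hrs (37C, 5% CO2), and beta-lactamase activity was then detected with the CCF4-AM FRET substrate.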

The target in assay [14] is Nuclear receptor subfamily 1 group I member 3 (Homo sapiens) (UniProt Q14994). As to the kind of experiment: qHTS assay to identify small molecule antagonists of the constitutive androstane receptor (CAR) signaling pathway (AID 1224838).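 Also: HepG2 cells stably expressing hCAR with CYP2B6 luciferase reporter stimulated by CITCO; nearly all actives have a fitted effect of over 40% in size.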 Also: potency is read from the fitted curve at half-maximal effect. The method in brief:
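Luminescence from a CYP2B6-2.2kb promoter reporter in hCAR-expressing HepG2 cells reflects CAR signaling. Cells received compounds at 15 concentrations and 50 nM CITCO (final), then incubated 24 h at 37 C/5% CO2.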

Assay [15] is described as follows: A CellTox Green Cytotoxicity Assay to monitor cytotoxicity in HEK293 cells - 0 hour (AID 1224869). Also: nearly all actives have a fitted effect of over 50% in size. The method, boiled down: as §3

Values joined by “and” are separate entries in the source; they are usually repeats but may differ in a detail not shown here. Identical values can stand only once. Results filed as inconclusive are left out. A structure can be active in one record and inactive in another. Active and inactive are the calls of the source. Unless noted, calls follow the shape of the dose curve; as a rule, active = well fitted curve in the direction sought with a large enough effect in the repeat runs; inconclusive = weak or mixed curves; inactive = no such curve, though single readings can be large; an effect the other way counts as inactive or inconclusive.

Chain of Nuclear receptor subfamily 1 group I member 3 (Homo sapiens) (Q14994 whole entry, looked up): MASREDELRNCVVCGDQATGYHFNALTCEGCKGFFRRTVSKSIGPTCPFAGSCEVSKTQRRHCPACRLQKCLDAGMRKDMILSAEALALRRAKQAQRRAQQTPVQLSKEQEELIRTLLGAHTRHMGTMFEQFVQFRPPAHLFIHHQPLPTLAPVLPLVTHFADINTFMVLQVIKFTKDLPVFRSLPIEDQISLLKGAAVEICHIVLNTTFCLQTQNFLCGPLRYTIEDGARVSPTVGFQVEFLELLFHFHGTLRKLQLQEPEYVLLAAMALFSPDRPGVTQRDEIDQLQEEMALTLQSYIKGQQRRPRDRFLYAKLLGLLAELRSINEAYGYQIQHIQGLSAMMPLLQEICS

Regarding `CN(C)[C@@H]1C(=O)C(C(N)=O)=C(O)[C@@]2(O)C(=O)C3=C(O)c4c(O)cccc4[C@@](C)(O)[C@H]3[C@H](O)[C@@H]12`, the Potency result in assay [1], in assay [2], in assay [3], in assay [4], in [5] and in assay [6] was “inactive” throughout. The Potency entry in assay [7], in assay [8], in assay [9], in assay [10] and in [11] was “inactive” throughout.

For the compound `CCCCCCCCCCn1cc[n+](C)c1`, the Potency entry in assay [1], in assay [2], in assay [4], in [12], in [6] and in assay [8] was “inactive” in each case. Also, the Potency result in assay [11] was “inactive”. Moreover, the compound was classed as inactive in assay [13]. Also, the Potency entry in assay [10] was “inactive and 346 nM (active)”.

As to `CCCCCC[n+]1ccccc1`, the Potency entry in assay [1], in assay [2], in [4], in assay [12], in [5] and in [6] was “inactive” throughout. Moreover, the Potency entry in [8], in [9], in assay [10] and in [11] was “inactive” in each case. For the same compound, the compound was classed as inactive in [13].

In the case of `CCCC[n+]1ccccc1C`, the Potency entry in assay [1], in assay [2], in assay [4], in assay [12], in [5] and in assay [6] was “inactive” each time. The Potency result in [7], in [8], in assay [9], in assay [10] and in assay [11] was “inactive” throughout. The compound was classed as inactive in [13].

On to `CCCCCCCCCCCCCCCCn1cc[n+](C)c1`, for which the Potency entry was “inactive and 30.9 µM (active) and 27.4 µM (active)” in assay [14]; “inactive and 61.7 µM (active) and 27.4 µM (active)” in [2]; “inactive and 49.4 µM (active) and 31 µM (active)” in assay [4]; “inactive and 49.4 µM (active) and 43.8 µM (active)” in assay [6]; “inactive and 39.2 µM (active) and 31 µM (active)” in [8]; “inactive and 19.7 µM (active) and 24.6 µM (active)” in [9]. For the same compound, the Potency result is “inactive and 24.8 µM (active) and 24.6 µM (active)” in assay [10]; “inactive and 49.1 µM (active)” in assay [11]. The Potency entry in [3], in assay [12] and in [15] was “inactive” throughout. The outcome in assay [13] was inactive.

Regarding `CCCC[N+]1(C)CCCCC1`, the Potency result in [1], in assay [2], in [3], in [4], in [12] and in assay [5] was “inactive” each time. The Potency entry in assay [7], in assay [9], in assay [10] and in [11] was “inactive” each time. Further, the compound was called inactive in assay [13]. For the same compound, the Potency entry in assay [6] was “inactive and 48.8 µM (active)”; in [8], “inactive and 30.8 µM (active)”.

`COP(=O)(OC)OC=C(Cl)Cl`: the Potency entry in assay [1], in [2], in [4], in assay [12], in assay [5] and in assay [6] was “inactive” each time. The Potency entry in assay [7], in [8], in [9], in assay [10] and in assay [11] was “inactive” throughout. Moreover, the result in [13] was inactive.

In the case of `Nc1ccc(-c2ccc(N)c(Cl)c2)cc1Cl`, the Potency result in assay [1], in assay [3] and in assay [4] was “inactive” each time. The Potency result was “inactive and 27.3 µM (active)” in [2]; 101 µM (active) in [5]; “inactive and 49 µM (active)” in [6]; 12.4 µM (active) and 18.2 µM (active) and 21.9 µM (active) in assay [7]; “inactive and 54.9 µM (active)” in [8]; “inactive and 43.6 µM (active)” in [9]. In addition, the Potency in [10] is 24.5 µM (active); in assay [11], “inactive and 43.6 µM (active)”. For the same compound, in assay [13], the call was inactive.

On to `CCCC[n+]1cccc(C)c1`, for which the Potency entry in [1], in assay [2], in assay [4], in assay [12], in assay [5] and in assay [6] was “inactive” throughout. The Potency entry in assay [7], in assay [15], in assay [9], in assay [10] and in assay [11] was “inactive” throughout. In assay [13], the call was inactive. Besides, the Potency result in [8] was “inactive and 49.6 µM (active)”.

As for `Nc1ccccc1`, the Potency result in assay [1], in [2], in [3], in assay [4], in assay [12] and in [5] was “inactive” throughout. Besides, the Potency entry in assay [6], in assay [7], in assay [8], in assay [9], in assay [10] and in [11] was “inactive” throughout. Further, the compound was classed as inactive in [13].

With `CCCC[n+]1ccccc1`, the Potency result in assay [1], in assay [2], in assay [3], in assay [4], in assay [12] and in assay [5] was “inactive” in each case. The Potency entry in assay [6], in [7], in [8], in [9], in assay [10] and in assay [11] was “inactive” throughout. Further, the compound was classed as inactive in [13].

For `CCCCn1cc[n+](C)c1C`, the Potency result in assay [1], in assay [2], in assay [4], in assay [12], in [5] and in [6] was “inactive” each time. Also, the Potency entry in assay [7], in [9], in [10] and in assay [11] was “inactive” in each case. For the same compound, the call in assay [13] was inactive. In addition, in assay [8], the Potency result was “inactive and 22.1 µM (active)”.

`CNC`: the Potency entry in [1], in assay [2], in [4], in assay [12], in [5] and in assay [6] was “inactive” each time. Also, the Potency entry in assay [7], in assay [15], in assay [8], in assay [9], in [10] and in [11] was “inactive” throughout. For the same compound, the compound was classed as inactive in [13].

For the compound `CCCCCCCCCCCCOS(=O)(=O)O`, the Potency entry in assay [1], in assay [2], in assay [12], in assay [5], in assay [6] and in [7] was “inactive” each time. In addition, the Potency entry in [15], in [8], in assay [10] and in assay [11] was “inactive” throughout. In addition, the Potency in assay [4] is 48.3 µM (active) and inactive. The compound was called inactive in assay [13].

In the case of `CC[N+]1(C)CCCC1`, the Potency result in [1], in assay [2], in assay [4], in assay [12], in [5] and in [6] was “inactive” in each case. The Potency result in [8], in [9], in assay [10] and in assay [11] was “inactive” in each case. Besides, the call in assay [13] was inactive. Moreover, the Potency entry in [7] was “inactive and 21.9 µM (active)”.

Turning to `CCCC[N+]1(C)CCCC1`, the Potency entry in [1], in [2], in assay [4], in assay [12], in [5] and in [6] was “inactive” throughout. In addition, the Potency entry in [7], in [9], in assay [10] and in assay [11] was “inactive” each time. Also, the result in [13] was inactive. Moreover, in assay [8], the Potency result was “inactive and 43.9 µM (active)”.

The record behind these values is PubChem BioAssay (Tox21).
